Screens deposited in PubChem BioAssay by National Center for Advancing Translational Sciences (NCATS).
In the library only some 19% were active in any assay of this set; here they are far more common.
TDP1 cell CPT: DT40-hTDP1 cell growth loss with CPT. Potency, µM (series often up to 46.2 µM), most hits filed as inhibitors. hit rate 12% among 420,000. AID 686979. chicken DT40 Tdp1-/-;hTDP1 cells + 20 nM CPT, ATP luminescence, 48 h; further: nearly all actives have a fitted effect of over 55% in size
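Chicken DT40 Tdp1-/- cells complemented with human TDP1, 400 cells/well, exposed to compounds plus 20 nM camptothecin for at least 48 h at 37 C; viability read as ATP content by CellTiter-Glo luminescence.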
IL1B secr inh: inflammasome signaling inhibition, IL-1 beta readout. THP-1 LPS/ATP IL-1B secretion, AlphaLISA, 16 h; hits give low values. AID 743279. hit rate 4.7% among 360,000. activity change, % at 57.5 µM; in the data active means activity change below about -50%; inconclusive means mostly about -30% to -49%
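THP-1 cells pretreated 1 hr with compounds (up to 57.5 uM final), then stimulated with LPS (250 ng/mL final) plus ATP (1.25 mM final); secreted IL-1B measured by AlphaLISA after 16 hr, decreased signal indicating inhibition.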
HT1080-NT tox: kills 2HG-producing HT-1080-NT fibrosarcoma cells; HT-1080-NT fibrosarcoma viability, CellTiter-Glo ATP luminescence, 48 h; Potency, µM (highest dose often 46.1 µM), actives largely listed as cytotoxic; hit rate 1.6% among 360,000; AID 686970;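 further: NT is the 2HG producing partner of a matched IDH1 knockdown line; nearly all actives have a fitted effect of over 55% in size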
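HT-1080-NT; 750 cells/well; 5% FBS RPMI; 48 h compound, 37 degrees C; CellTiter-Glo luminescence; curve fitting and curve-class assignment.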
TDP1 cell noCPT: qHTS for Inhibitors of human tyrosyl-DNA phosphodiesterase 1 (TDP1): qHTS in cells in absence of CPT; DT40 Tdp1-/- hTDP1 cells, no CPT, ATP luminescence, 48 h; Potency, µM (highest dose often 46.2 µM), actives largely listed as inhibitors; hit rate 15% among 420,000; further: nearly all actives have a fitted effect of over 55% in size
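Compound effects on proliferation are scored in DT40 Tdp1-/-;hTDP1 cells in the absence of CPT. ATP levels (CellTiter-Glo luminescence) are recorded after a ≥48 hr, 37 °C incubation.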
ELG1 DNA repair: ELG1-dependent DNA repair inhibition. AID 504467. Potency, µM (top dose mostly 46.1 µM), most hits filed as inhibitors. HEK293T ELG1-luciferase reporter, luminescence, 16 h; DNA damage induced by 5-fluorouridine. hit rate 2.3% among 330,000; further: nearly all actives have a fitted effect of over 55% in size
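5-Fluorouridine DNA damage + compound/DMSO, 2,000 cells/well, 16 h, 37 °C/5% CO2. ONE-Glo, 30 min RT, luminescence. Readout = decrease in reporter signal.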
HT1080 IDH1KD tx: toxicity to HT-1080 IDH1 knockdown cells (counter line) | HT-1080 IDH1 knockdown viability, ATP luminescence, 48 h | Potency, µM (highest dose often 46.1 µM), actives largely listed as cytotoxic | hit rate 2% among 360,000
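Knockdown cells (IDH1KD HT-1080) received compounds 2 h after plating at 750 cells/well and were kept 48 h at 37 °C in 5% FBS RPMI. A CellTiter-Glo luminescence read gave % activity for curve fitting.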
Hits are given with their value; . = inactive; ? = inconclusive; / = not tested or not shown; [ ] = dose if it differs, or a comment. Unless noted, the call rests on the fitted dose curve; in most records, active means well fitted curve in the direction sought with a large enough effect; inconclusive means small, poorly fitted or top-dose-only effect, or another doubt; inactive means no such curve, though single readings can be large; an effect the other way counts as inactive or inconclusive.

SMILES | TDP1 cell CPT | IL1B secr inh | HT1080-NT tox | TDP1 cell noCPT | ELG1 DNA repair | HT1080 IDH1KD tx
CN(CC(=O)Nc1ccccc1Br)CC(=O)NC(c1ccccc1)c1ccccc1 | ? | -51 | . | ? | . | .
CCCCCNC(=O)C(C#N)c1nc2ccccc2nc1N1CCCC1 (centres undefined) | . | . | . | ? | . | .
c1ccc2c(c1)oc1c(NCC3CCCO3)ncnc12 (centres undefined) | ? | . | . | 18µM | ? | .
O=S(=O)(NCCc1csc2nc(-c3ccc(Cl)cc3)nn12)c1ccc2c(c1)OCCO2 | 15µM | / | / | 9.2µM | / | /
COc1ccc(-c2cc(C(=O)NN3CCOCC3)c3ccccc3n2)cc1OC | ? | . | . | ? | ? | .
COC(=O)c1cc[n+](CC(=O)c2ccccc2)cc1 | . | . | ? | . | . | .
COc1ccccc1C1C2=C(N=c3s/c(=C/c4cccc(OCC(=O)O)c4)c(=O)n31)c1ccccc1CC2 (centres undefined) | . | . | ? | . | . | ?
O=C1OC(Nc2ccc3c(c2)OCO3)c2ccccc21 (centres undefined) | 22µM | -124 | ? | 13µM | ? | 18µM
CCCN(CCC)C(=O)c1oc2ccccc2c1NC(=O)Cc1cccc(OC)c1 | ? | . | . | ? | . | .
COc1ccc(/C(C)=N/Nc2nc3ccccc3nc2C)cc1OC | ? | . | . | ? | ? | ?
CCCCOc1ccc(NC(=O)C(=O)NCCCn2ccnc2)cc1 | ? | . | . | 18.4µM | . | .
Cc1ccc2nc(N(CCCN(C)C)C(=O)COc3ccc(Cl)cc3)sc2c1 | ? | . | . | 21µM | . | .
S=C(NCCc1ccccc1)N1CCN(Cc2ccc(Cl)c(Cl)c2)CC1 | 18.4µM | . | . | ? | . | .
COC(=O)CSc1nsc(SCC(=O)OC)c1C#N | . | -99.6 | . | . | . | ?
O=C(NC(=S)Nc1ccc(Cl)cn1)C(c1ccccc1)c1ccccc1 | ? | . | . | 23µM | ? | .
COc1ccc(C(=O)Nc2ccc3[nH]c(-c4cccc(OC)c4)cc(=O)c3c2)cc1 | 1.03µM | . | ? | 0.651µM | . | ?
CC(=O)c1cccc(NC(=S)NCCCCc2ccccc2)c1 | ? | ? | . | ? | . | .
CCOc1cccc(C2/C(=C(/O)c3ccc4c(c3)CC(C)O4)C(=O)C(=O)N2Cc2cccnc2)c1 (centres undefined) | . | . | . | . | . | .
Cc1ccc(Nc2nc(N)nc(CN3CCc4ccccc4C3)n2)cc1 | 18.4µM | ? | . | ? | . | .
CCn1cc(C(=O)NC2CC3CCC2C3)c(=O)c2ccc(C)nc21 (centres undefined) | / | / | / | / | . | /
O=C(CCl)NN1C(=O)NC(c2ccccc2)(c2ccccc2)C1=O | ? | -117 | ? | 21µM | ? | 16µM
CC1C[N+](=C2C=C(N3CCOCC3)CC(C)(C)C2)CC(C)O1 (centres undefined) | . | . | . | . | . | .
Cn1nc(CSc2ccccc2)c(C=O)c1Cl | . | . | . | . | ? | .
NC(N)=Nc1nc2ccc([N+](=O)[O-])cc2[nH]1 | . | ? | . | 29µM | . | .
CCOC(=O)/C=C1\CN(Cc2cc(OC)c(OC)c(OC)c2)S(=O)(=O)c2ccccc21 | 10µM | . | ? | 6.5µM | ? | .
SMILES | TDP1 cell CPT | IL1B secr inh | HT1080-NT tox | TDP1 cell noCPT | ELG1 DNA repair | HT1080 IDH1KD tx
COc1ccc(NC(=O)N2CC3(CCN(C(=O)c4ccncc4)CC3)C2)cc1 | . | / | / | . | / | /
Cc1ccc(N2C(=O)CC(Sc3ccccc3C(=O)O)C2=O)cc1C (centres undefined) | 4.1µM | . | . | 12µM | . | .
COc1ccccc1NC(=O)CSCc1cc(=O)c2cccc(Cl)c2[nH]1 | . | / | / | . | / | /
CCCS(=O)(=O)NC(=O)C1(C)CCN(C(=O)c2cccs2)C1 (centres undefined) | . | . | . | . | / | .
COC(=O)c1ccc(C(=O)OC)c(NC(=O)COC(=O)C2CCC(C(C)(C)C)CC2)c1 (centres undefined) | 23µM | . | . | ? | . | .
CCCc1nc(SCC(=O)Nc2cc(C)on2)c2c(=O)n(C)c(=O)n(C)c2n1 | ? | . | . | ? | . | .
Cc1cc(C(=O)COC(=O)c2ccc(N)c([N+](=O)[O-])c2)c(C)n1Cc1ccc2c(c1)OCO2 | ? | . | . | ? | . | .
COc1cccc(NC(=S)Nc2cc(C)cc(C)n2)c1 | . | / | . | . | ? | .
CCOC(=O)C1CCCN(C(=O)Cn2nc(Cc3cccnc3)c3ccccc3c2=O)C1 (centres undefined) | . | . | . | . | . | .
Cc1ccc(-n2c(=O)c3c(cnn3C)n(CC(=O)Nc3cccc(C)c3)c2=O)cc1 | . | / | / | ? | / | /
COC(=O)[C@@]12CCCCN1[C@H](c1ccc(-c3cc(C(C)=O)cs3)c(OC)c1)[C@H]1C(=O)N(C)C(=O)[C@H]12 | 4.1µM | . | . | 2.9µM | ? | .
c1ccc(CSc2ncn[nH]2)nc1 | . | . | . | . | . | .
Cc1cc(NS(=O)(=O)c2c(C)c(C)cc(C)c2C)no1 | . | . | . | . | . | .
COc1ccc(/C=N\NC(=O)c2cc3c(ccc4ccccc43)o2)cc1O | ? | . | ? | ? | ? | 4.6µM
COC(=O)[C@@]12C[C@@H](CC(=O)NCc3ccc(OC)c(OC)c3)C(=O)N(Cc3ccccc3)C1=CCC(C)(C)C2 | 18.4µM | . | . | ? | / | .
O=C(c1cc(-c2ccc(Br)cc2)nc2ccccc12)N1CCN(c2ccccc2O)CC1 | ? | -61.7 | ? | ? | ? | ?
Cc1ccc(CN2CCCn3nc(C(=O)NCCc4ccccc4Cl)cc3C2=O)cc1 | 21µM | / | / | 16µM | / | /
CCC(C)(C)C1CCc2[nH]nc(C(=O)NN)c2C1 (centres undefined) | . | . | . | ? | ? | ?
CCOC(=O)c1sc(N2C(=O)c3oc4ccccc4c(=O)c3C2c2ccc(C(C)(C)C)cc2)nc1C (centres undefined) | . | / | / | . | / | /
NC(=O)c1ccc(NC(=O)COC(=O)/C=C/c2ccc3c(c2)OCO3)cc1 | . | . | . | . | . | .
CC(=O)NCCc1cc2ccc(C)c(C)c2[nH]c1=O | . | . | . | . | ? | .
CCC1CCCCN1S(=O)(=O)c1ccc(C(=O)Nc2nnc(C3CC3)o2)cc1 (centres undefined) | ? | . | . | ? | ? | ?
Cc1ccc(CCNC(=O)c2ccc3c(Cl)c4c(nc3c2)CCCC4)cc1 | ? | / | / | 18µM | / | /
COCCn1c(SCC(=O)c2ccccc2)nc2ccccc2c1=O | . | . | . | ? | . | .
Cc1cc(Nc2nc3ccccc3c3nnc(C)n23)ccc1Br | ? | / | / | 18µM | / | /
COc1ccc(CNC(=O)Cn2ncc3c([nH]c4ccccc43)c2=O)cc1 | . | / | / | ? | / | /
Cc1ccc(S(=O)(=O)CCC(=O)N2CCN(c3ccc(Cl)cc3)CC2)cc1 | 13µM | . | .[9.24 µM] | 21µM | ? | .
CCN(CC)C(=O)Cn1cc(C(=O)C(=O)Nc2ccc3c(c2)OCO3)c2ccccc21 | ? | . | . | ? | / | .
